Bioassay records (PubChem BioAssay)
A selection: hits, their analogues and other compounds. The true share with any hit is near 3.2%.
CHT block = human CHT choline transport inhibition | CHT-expressing cells, membrane potential dye, choline response; hits give low values | 0.86% of 310,000 active | Q9GZV3 | B-score at 10 µM | AID 488975;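 active means B-score over 3 SD under the library average, and starting fluorescence ratio not unusually high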;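 further: choline stimulus applied at its EC90 after an EC20 pre-addition; B-score computed on integrated fluorescence ratio after choline addition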
ANO1 activ = activators or potentiators of mouse TMEM16A chloride channel. HEK293 TMEM16A/YFP-H148Q/I152L, iodide quench fluorescence; hits give low values. B-score at 10 µM. 0.3% of 340,000 active;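 active means fluorescence-ratio B-score plate-corrected deviation score at least 3 library SD below zero, with starting fluorescence score within 5 deviations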;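 further: channel opened by trigger with iodide after compound preincubation; score built on the fluorescence ratio of max minus min over baseline; more negative score means more quench and so TMEM16A activation or potentiation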
HDAC3 inh = inhibitors of human histone deacetylase 3; O15379; recombinant HDAC3, fluorogenic peptide/trypsin coupled, fluorescence; inhibition, % at 8.3 µM; 0.15% of 320,000 active; AID 2718; in the data active means inhibition above about 26%, passing the limit was not always enough
PHOSPHO1 inh = inhibitors of human PHOSPHO1 phosphatase; inhibition, % at 13.3 µM; 1.1% of 290,000 active; recombinant PHOSPHO1, absorbance phosphatase assay; in the data active means inhibition above about 60%
Target sequence (Q8TCT1 whole entry, looked up): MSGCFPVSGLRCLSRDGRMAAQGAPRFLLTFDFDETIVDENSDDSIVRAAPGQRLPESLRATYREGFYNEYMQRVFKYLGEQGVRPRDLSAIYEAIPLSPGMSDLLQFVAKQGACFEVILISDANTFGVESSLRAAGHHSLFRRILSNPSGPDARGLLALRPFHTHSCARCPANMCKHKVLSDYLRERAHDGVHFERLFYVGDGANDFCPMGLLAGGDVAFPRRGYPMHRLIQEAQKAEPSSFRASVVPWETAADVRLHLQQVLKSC
CHT allo act = allosterically activates the human high affinity choline transporter. Q9GZV3. CHT-expressing cells, membrane potential dye, choline EC20; hits give high values; LV-AA mutant CHT in HEK293 cells. B-score at 10 µM. 0.49% of 310,000 active. AID 488977;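 active means initial fluorescence not abnormally high and integrated response B-score, plate-corrected, over 3 SD above library mean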
ANO1 block = mouse TMEM16A channel inhibition, primary screen; AID 588511; 1.2% of 310,000 active; normalized B-score (activity score, 25-100; higher = stronger inhibition) at 10 µM; HEK293 TMEM16A/YFP iodide influx fluorescence, ionomycin; Q8BHY3;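 active means ratio plate-corrected score three or more library SD toward inhibition, starting fluorescence score within five deviations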;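 further: score derived from kinetic fluorescence span divided by baseline fluorescence per well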
CHT block conf = confirmation of human choline transporter CHT inhibitors; shares compounds with CHT block; CHT-expressing cells, choline membrane potential dye; LV-to-AA substituted CHT, HEK293 cells; CHT activity remaining % of control (hits give low values), % at 10 µM; 70% of 2,400 active; AID 493221;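 active means choline transporter activity left, mean of duplicates at 10 µM, below buffer-only control mean minus 3 SD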;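 further: depolarization triggered by choline at its EC90 following an EC20 pre-addition; 0% = hemicholinium-3 full block and 100% = buffer-only control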
HEK293 CHT ctr = counter-screen for CHT inhibitors: effect in parental HEK293 cells. 4% of 2,400 active. membrane potential ratio readout (active if shifted either direction beyond buffer ±3SD; no single direction) at 10 µM. membrane potential dye, choline response; active = decrease or increase beyond buffer ±3SD. shares compounds with CHT block;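 further: parental cells lack the transporter so any hit is non-specific; ratio is peak minus trough fluorescence over baseline after EC90 choline challenge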
An asterisk follows results filed as active; i = inactive; ? = inconclusive; nt = no result shown.

SMILES	CHT block	ANO1 activ	HDAC3 inh	PHOSPHO1 inh	CHT allo act	ANO1 block	CHT block conf	HEK293 CHT ctr
Cc1cc(C)c(NC(=O)c2ccc(CN3CCc4ccccc4C3)cc2)c(C)c1	-11.4*	i	-1.6	-9.0	i	i	18.4%*	i
O=C(Nc1ccc(C(F)(F)F)cc1-c1ccccc1)c1ccccc1	i	i	-4.9	1.4	i	i	nt	nt
N=C1CCCN1CC(=O)c1ccc(Br)cc1	-19.2*	i	0.1	10.9	i	i	1.5%*	i
O=S(=O)(Nc1nc2ccccc2nc1NCc1ccco1)c1ccc(F)cc1	-6.15*	i	-4.7	41.5	i	i	i	i
CSc1nnc(-c2sccc2OCc2ccccc2)n1C	-7.27*	i	1.0	16.9	i	i	54.8%*	-9.55*
CN(Cc1ccccc1)C(=O)c1cc(S(=O)(=O)N2CCOCC2)cn1C	i	i	2.3	20.2	i	i	nt	nt
O=C1Nc2cc(C(=O)NCCCN3CCCC3)ccc2S/C1=C\c1ccccc1	-10.7*	i	2.7	32.4	i	i	24.4%*	i
CCOC(=O)Cc1csc(NC(=O)CSc2nnc(-c3ccncc3)n2Cc2ccco2)n1	i	i	6.1	nt	i	i	nt	nt
C/C(=N\NS(=O)(=O)c1ccc(Cl)c([N+](=O)[O-])c1)c1cc2ccccc2o1	-7.48*	i	10.2	21.0	i	i	70.6%*	i
C=CCCC(=O)Nc1nc(C)c(-c2csc(Nc3ccc(Cl)cc3Cl)n2)s1	i	i	6.4	42.7	i	i	nt	nt
O=C(c1ccc(CN2CCc3ccccc3C2)cc1)N1CCCCC1	i	i	1.0	6.7	i	i	nt	nt
Cc1ccc(-c2nc3cnccn3c2Nc2ccc3c(c2)OCO3)cc1	i	i	-0.1	15.2	i	i	nt	nt
COCCN1Cc2cccc(C(=O)Nc3ccc(-c4nc5ccccc5[nH]4)cc3)c2C1=O	-8.26*	i	-5.4	-6.6	i	i	i	i
CCOC(=O)C1CCCN(C(=O)c2csc(-c3ccc4c(c3)CCO4)n2)C1 (centres undefined)	-7.23*	i	5.8	16.0	i	i	56.5%*	i
O=S(=O)(Nc1ccc(F)cc1)c1ccc(NS(=O)(=O)c2cccs2)cc1	i	i	2.7	14.6	i	i	nt	nt
C=CCNc1nc(SCC=C)nc2ccsc12	-8.45*	i	8.8	13.5	i	i	24.9%*	i
CCC1(c2ccc(Cl)cc2)NC(=S)N(c2ccc(C)c(C)c2)N1 (centres undefined)	i	i	16.1	67.6*	i	i	nt	nt
O=C(c1ccncc1)c1ccc(N2CCN(C3CC(=O)N(Cc4cccs4)C3=O)CC2)cc1 (centres undefined)	-5.62*	i	nt	46.6	i	i	i	i
COc1ccc(S(=O)(=O)N2CCN(CCOc3ccc(Br)cc3)CC2)cc1OC	nt	i	-7.5	nt	nt	nt	nt	nt
Cc1ccc(Nc2nnc(C3C(=O)N(C)C4(C)CC3c3cc(Br)ccc3O4)s2)cc1 (centres undefined)	-5.49*	i	0.6	-4.0	i	i	i	i
CCc1ccc(OCC(=O)N2CCN(c3ccccc3F)CC2)cc1	-5.55*	i	-1.1	-0.6	i	i	i	i
Cc1ccc(-c2nnn(CC(=O)N3CCC(C)CC3)n2)o1	i	i	1.9	-7.4	i	i	nt	nt
COc1ccc(C2SCC(=O)N2CCc2ccc(OC)c(OC)c2)cc1 (centres undefined)	-6.01*	i	-3.9	-5.7	i	i	42.5%*	i
COc1cccc(-c2cc(-c3cccnc3)nc(N)c2C#N)c1	-7.27*	i	-63.2	35.8	i	i	i	i
Cc1nnc(SCc2cc([N+](=O)[O-])cc3c2OCOC3)n(N)c1=O	i	i	-0.9	20.2	i	i	nt	nt
SMILES	CHT block	ANO1 activ	HDAC3 inh	PHOSPHO1 inh	CHT allo act	ANO1 block	CHT block conf	HEK293 CHT ctr
S=C1SCN(Cc2ccccn2)CN1Cc1ccco1	i	i	7.7	94.5*	i	i	nt	nt
O=[N+]([O-])c1ccc(-n2cccc2/C=N/Nc2nc(N3CCCCC3)nc(N3CCCCC3)n2)cc1	i	nt	0.0	-17.0	i	i	nt	nt
Oc1c(/C=N/c2ccccn2)sc2ccccc12	-8.2*	i	-2.4	10.6	i	i	i	i
COC(=O)Cc1ccc(NC(=S)N2CCC(Cc3ccccc3)CC2)cc1	i	i	?	nt	i	i	nt	nt
Cc1ccc(S(=O)(=O)Oc2ccccc2/C=C2\SC(=O)NC2=O)cc1	-5.64*	i	3.1	36.7	i	i	48.6%*	i
O=C(CSc1n[nH]c(-c2ccccc2)n1)Nc1ncc(Br)cc1Br	-6.53*	i	9.6	49.5	i	i	56.7%*	i
COc1cccc(/C=N/Nc2cc(Cl)nc(C)n2)c1O	-6.39*	i	9.4	-15.1	i	i	i	i
CC(=O)N(c1ccccc1)c1nc(/C=C/C(=O)Nc2c(C)cc(C)cc2C)cs1	-5.28*	i	-1.2	-4.0	i	i	i	i
O=C(NCCC1=CCCCC1)C1CCN(c2nnc(-n3cccc3)s2)CC1	i	i	0.8	-6.0	i	i	nt	nt
CN(C)C(=O)N1CCN(S(=O)(=O)c2ccc3ccccc3c2)CC1	-6.67*	i	0.0	13.9	i	i	5.6%*	i
NC(=O)COC(=O)c1cc(S(=O)(=O)N2CCOCC2)ccc1N1CCCCC1	i	i	-0.5	12.5	i	i	nt	nt
O=S(=O)(Nc1nc2ccccc2nc1NCc1ccco1)c1ccccc1	i	i	-4.8	-21.2	i	i	nt	nt
